Measurements published in the supplement of paper PMC3334620.
The full ranking holds about 33,000 sequences; the median of “E-score (-0.5 to 0.5)” is about -0.016, and the highest 2% start at about 0.3. Many of the other results were omitted from the sample, so the highest values are more common in it than they were.

Target: T1, Yer184c (UniProt P39961)
T1 sequence: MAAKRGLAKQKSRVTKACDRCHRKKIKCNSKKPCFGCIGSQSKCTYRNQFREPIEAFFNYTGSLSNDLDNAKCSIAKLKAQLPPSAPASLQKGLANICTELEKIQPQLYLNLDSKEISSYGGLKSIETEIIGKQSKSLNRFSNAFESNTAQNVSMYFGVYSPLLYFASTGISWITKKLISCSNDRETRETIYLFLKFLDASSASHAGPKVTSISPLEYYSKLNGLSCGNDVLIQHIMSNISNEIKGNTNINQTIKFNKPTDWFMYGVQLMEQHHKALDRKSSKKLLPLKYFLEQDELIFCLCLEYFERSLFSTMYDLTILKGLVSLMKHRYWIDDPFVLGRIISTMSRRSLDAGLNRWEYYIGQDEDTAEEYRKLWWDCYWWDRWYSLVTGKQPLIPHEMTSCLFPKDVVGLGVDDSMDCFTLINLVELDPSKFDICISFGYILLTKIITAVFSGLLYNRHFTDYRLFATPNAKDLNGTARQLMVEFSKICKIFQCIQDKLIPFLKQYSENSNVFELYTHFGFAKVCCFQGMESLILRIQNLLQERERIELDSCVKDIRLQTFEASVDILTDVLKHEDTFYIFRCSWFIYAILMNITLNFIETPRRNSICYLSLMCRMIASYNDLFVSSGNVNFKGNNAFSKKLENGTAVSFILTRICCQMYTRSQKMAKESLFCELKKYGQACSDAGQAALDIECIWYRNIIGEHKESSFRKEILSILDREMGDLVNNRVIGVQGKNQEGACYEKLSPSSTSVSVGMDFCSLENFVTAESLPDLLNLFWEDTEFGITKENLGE
Test: PBM E-score (8-mer binding enrichment) (E-score (-0.5 to 0.5)); higher = stronger / more preferred TF binding
Conditions: protein concentration: 100 nM; construct: GST-full length
Procedure: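 Universal 'all 10-mer' protein binding microarrays (Agilent AMADID 015681) probed with GST-tagged S. cerevisiae TFs (full-length or DBD) made by in vitro transcription/translation (PURExpress), about 100-200 nM. Bound TF was detected with fluorescent anti-GST. Each ungapped 8-mer (which stands for itself and its reverse complement) is scored by the PBM enrichment score (E-score), a modified Wilcoxon-Mann-Whitney statistic from -0.5 to +0.5, computed with the Universal PBM Analysis Suite. Scale: above 0.35 generally sequence-specific binding.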

Sequence | PBM E-score
CGGAGCCC | -0.177
TCCTTACA | -0.0191
CGGAATAC | 0.353
GCCGGAGC | 0.238
ATTTTCGC | 0.111
AGTGTGCA | -0.0513
AGGCCGAC | 0.0134
CTAGAGTA | -0.0589
AAATGAGC | 0.038
CCATCCGG | 0.143
ACTTCGGG | 0.0741
CATGCCCG | 0.0955
GCTGCCGA | 0.292
GGCCTCCA | -0.0306
CCCGCGGG | 0.3
CCTCGGCA | 0.367
CACTAGGC | -0.175
CGCCGGGA | 0.312
GCCAAAAA | 0.234
CTCCGAAA | 0.266
ACGCGGCA | 0.096
GCGCGGCC | 0.177
CCTTAAGG | -0.0623
GATAGCGC | -0.051
CAACCGGC | 0.323

Sequence | PBM E-score
CTCCGGCA | 0.359
CGCCGAGC | 0.344
ACAGCCCA | -0.0828
ATTTCGCA | 0.24
CACCAACA | -0.23
GCATCGGA | 0.307
AGGTCGAA | -0.0466
AATTTATA | 0.24
CTTCTGAC | -0.218
GGACCACC | -0.116
TGGGAAAA | -0.0424
GAGCCGAC | 0.0364
ACACTCCA | -0.127
CAGGCCCA | -0.211
CGACTAAG | -0.0168
GTCTCATA | -0.0146
ACGGAACG | 0.212
GGGATATA | 0.0967
CTTCCGTA | 0.322
GCCGGATA | 0.354
CCCGGACA | 0.283
CGGTAGTA | 0.0519
CCTGGGCA | -0.276
GCGAACAA | 0.246
GCACCGGA | 0.33

Sequence | PBM E-score
AAAAATGT | 0.0248
ATTAAAAC | 0.286
CGCCGATC | 0.129
CAAATGAG | -0.104
AAAATTAG | 0.227
ATTTCGGA | 0.348
ATCCGGTA | 0.206
ACTCGGGA | 0.199
AGCGGAAT | 0.0752
CAACTCCG | 0.197
GTGCCGTA | 0.16
AATCTCCG | 0.3
TGCAAGCA | -0.0504
CCGCGGTA | 0.345
CCAGACCC | -0.262
TATATATA | 0.424
TCGGGAAA | 0.309
AACCGGCT | 0.264
CTTCCGCC | 0.024
CCACGGAA | 0.338
ATCAGGAT | 0.115
CTCGGACA | 0.306
ATTCTCGG | 0.345
ACGAATAA | 0.0316
TCTAACCA | 0.0158

Sequence | PBM E-score
CATGCGCC | -0.092
ATCCGGAT | 0.442
GTGGCCAC | -0.0584
CTATCGGA | 0.319
TTATACAA | 0.313
GAATACGA | 0.118
AATCGGGA | 0.0709
AGAACAAT | 0.174
AGAAAACT | 0.0223
CGACGCCG | 0.239
GAGTATGC | -0.00892
CTTCCGGA | 0.402
CCGCCTCA | -0.051
CTCACAAG | -0.177
CTACCGGC | 0.0792
CACACTGC | -0.155
CAACCGCA | 0.0386
GCGGAAAA | 0.216
ACGGGTTC | 0.0138
AAAATTAT | 0.316
CGGTCGCA | -0.0193
AAGCTATC | 0.191
CCGCCGAA | 0.313
GGGATAGA | -0.186
CTTCGGCA | 0.333

Sequence | PBM E-score
GAGTCAGC | -0.101
TCCAGGCA | -0.15
ACGCGGAG | 0.143
CCGCGGGA | 0.324
AGGGACCG | -0.165
AACCGCGG | 0.372
ATTCGGGC | 0.141
CGCCGGAA | 0.368
ACCGAGAA | 0.282
ACCAATCA | 0.0919
AGTTCCGG | 0.374
CCGAATCA | 0.233
ACCCTAAC | -0.0425
GGTCCGTA | 0.178
ACTCGCCG | 0.131
TCATCGCA | -0.0385
ACGCGACA | -0.0168
AGTGCCGA | 0.333
GAACAATA | 0.313
GAATATAA | 0.085
CACCGAAC | 0.143
CGGCACCA | 0.256
CGGCGCCA | 0.162
ACGGAAAG | 0.231
ATATTTCA | 0.201

Sequence | PBM E-score
CCAAAGCC | -0.0564
TCGCCAAA | -0.0461
AGTCTCAG | -0.104
CTCCGGTA | 0.218
AACGCGGA | 0.178
ACCACACG | -0.164
CGTAGCTC | -0.0585
ACCGGAGG | 0.144
AAGTGATA | -0.118
AGATCATC | 0.0775
GCCCATCC | -0.224
GATGCCGA | 0.319
CGGCCGTA | 0.311
ACCCCGGC | 0.0581
AAACCCAC | 0.0014
ACCGGACT | 0.101
GTTTAAAA | 0.162
ATTTCGGG | 0.157
CCCCGGCA | 0.0621
CAAATTTA | 0.119
AAGCGCCG | 0.373
GTCGGGAA | 0.0333
ACGCGGTA | -0.105
AGCCGATA | 0.142
AGAGCCGC | 0.0235

Sequence | PBM E-score
ATCGCCGG | 0.39
ATCACGGC | 0.197
TAATATTA | 0.381
CTCGGCTC | 0.237
AGGCCAAA | 0.0579
AAACCTGG | -0.147
GACAGAGC | -0.128
ACCCGAAT | 0.104
CGGAAAAG | 0.248
ACCGGTAA | 0.217
AAATGCTC | -0.0216
ATCCGGCC | 0.358
ATTCGATC | 0.111
AACCGAGT | 0.0155
GTAAGGAA | -0.0396
GTGCACAA | -0.028
CCACAGTA | -0.1
AAAACCCG | 0.163
ATCCGTAA | 0.149
CCATAGAC | -0.204
CCGCGGTC | 0.205
CGGACCAC | 0.244
CGCCGACA | 0.18
ATATACCC | 0.021
ATTCCAGC | -0.0455

Sequence | PBM E-score
ACTGCAAA | 0.0905
GGTGCAGA | -0.206
CGATGCAA | -0.00579
AATCCGAT | 0.275
GGCGGAAA | 0.108
AAGGAAAC | 0.0646
AATATCAT | 0.142
GAACTTGC | 0.0842
AGTTCGAG | -0.00888
CCAGCTTC | -0.0253
CTCTCCCA | -0.211
AGGTTAAC | -0.037
ACCCCGCA | -0.0654
ATACCGAA | 0.322
GTATAAAA | 0.325
ATGCCAAT | -0.0596
ACGCCAGA | -0.132
CTCAGTAA | -0.0129
ACGGGATC | 0.0948
ATTTTAAC | 0.028
AACTCCGC | -0.0142
AGGGCCCG | 0.0448
ACCGAAGT | 0.136
AAGCCGCA | 0.161
ACCCGGAC | 0.055

Sequence | PBM E-score
AATTCGGA | 0.343
CAAGCGTC | -0.0502
CCAGGGTA | -0.174
AATATCCG | 0.352
CGGATAGA | 0.338
CGCTAATC | -0.0149
GCCCGCAC | -0.0678
CCCTCATA | -0.288
ATGTCCGC | -0.0241
CAAGAATG | 0.103
ACTTCCGG | 0.335
GTCGCGAC | 0.315
ATTAGCGC | 0.056
ATCACGGG | -0.164
TTCCGAAA | 0.37
AATAATAA | 0.285
CGGATCAG | 0.224
AACAATAC | 0.0929
CCCCAAAG | -0.253
